Sequences and labels used below:
B1: ENSMUSG00000058297.516|Spock2|37:41 (ssRNA)
RNA: GGGAGUUCUACAGUCCGACGAUCGCUUCGAUAUCCGCAUGCUAAUCUUACCCCCAGUGUUCCACAGGAGUCGUGACCACCACACAUGGGUGGGCACAGGUCUGCCUUGCUCCAGCCCCCUCCCUUGGUUUCUGUUGGUACCCAUUUGGCUUUUAUCUGCUUUCUGCUUCACCACUAAGUGCGUAGGUGGGGUCUUUUGAUAUCGGCUCCCCAAAGCCCAAGCCCACAGCCCUAGGAGAGAACCAGGGGCCCAUCUUUGACACCUGGGCCAUCACGAGCCCUCCCGCCUGCAGUUGUCCUAGGGCUCUUGCGGUCGCACUAGUGUGGAAUUCUCGGGUGUCAAGG
B2: ENSMUSG00000043670.217|Diras1|25:29;58:70;94:99;102:106;111:115;225:229 (ssRNA)
RNA: GGGAGUUCUACAGUCCGACGAUCGCUUCGAUAUCCGCAUGCUAGGAUGGGGUGUUCUUGCACCACUUACACAUCUUAGUGAGACCACAGUGUAAGUGGCCCACACACACACACGGGGGGGGCACCUAGACAUUGUGCACACACUCAUACGCUCACACAUUUCAGGGGUGGGUGACACAGGCCUGUCUGAUGAGCACCAGGUCUGUUCCAGGCUGUGGCAAGCUGGCUCCUGGCUCAGAAGUGACAAAGCUGCAGUACAGAGGCCUCACACACAGGUCAUCACCUCACAGUGGCUACAGACCAGCUCUUGCGGUCGCACUAGUGUGGAAUUCUCGGGUGUCAAGG
B3: ENSMUSG00000042529.419|Kcnj12|1:17;22:27;31:35;47:57;80:85;242:246 (ssRNA)
RNA: GGGAGUUCUACAGUCCGACGAUCGCUUCGAUAUCCGCAUGCUACACACACACACACACACAACAACACACAGGCACACGAGGUCCCAGGCACACACAUACUGAAUGUCAGUGGCUUGGGUGCACACACGAGAGAGAGAGAGAGAGAGAGAGAGAGAGAGAGAGAGAGAGAGAGAGAGAGCUGCACAGGAUGAAGCAGCUGCCCUGAGCCCAUCUGGUGCUGUGCACCUGGUCCUUGUCCAGCCGAGGGCCUGGGGGCAGAAGAACACACCAUAGGGAGGCCCUUCAUACGGUGUCUGCCCUAUCUCUUGCGGUCGCACUAGUGUGGAAUUCUCGGGUGUCAAGG
B4: ENSMUSG00000042529.425|Kcnj12|11:21;44:49;206:210 (ssRNA)
RNA: GGGAGUUCUACAGUCCGACGAUCGCUUCGAUAUCCGCAUGCUAAGGUCCCAGGCACACACAUACUGAAUGUCAGUGGCUUGGGUGCACACACGAGAGAGAGAGAGAGAGAGAGAGAGAGAGAGAGAGAGAGAGAGAGAGAGAGCUGCACAGGAUGAAGCAGCUGCCCUGAGCCCAUCUGGUGCUGUGCACCUGGUCCUUGUCCAGCCGAGGGCCUGGGGGCAGAAGAACACACCAUAGGGAGGCCCUUCAUACGGUGUCUGCCCUAUGUGAGGUCAUAGAAUGUUAAAUCUAUUUUAAACGGUCUCUUGCGGUCGCACUAGUGUGGAAUUCUCGGGUGUCAAGG
B5: ENSMUSG00000042529.426|Kcnj12|5:15;38:43;200:204 (ssRNA)
RNA: GGGAGUUCUACAGUCCGACGAUCGCUUCGAUAUCCGCAUGCUACAGGCACACACAUACUGAAUGUCAGUGGCUUGGGUGCACACACGAGAGAGAGAGAGAGAGAGAGAGAGAGAGAGAGAGAGAGAGAGAGAGAGAGCUGCACAGGAUGAAGCAGCUGCCCUGAGCCCAUCUGGUGCUGUGCACCUGGUCCUUGUCCAGCCGAGGGCCUGGGGGCAGAAGAACACACCAUAGGGAGGCCCUUCAUACGGUGUCUGCCCUAUGUGAGGUCAUAGAAUGUUAAAUCUAUUUUAAACGGUGAAACUCUCUUGCGGUCGCACUAGUGUGGAAUUCUCGGGUGUCAAGG
B6: ENSMUSG00000042529.421|Kcnj12|1:5;10:15;19:23;35:45;68:73;230:234 (ssRNA)
RNA: GGGAGUUCUACAGUCCGACGAUCGCUUCGAUAUCCGCAUGCUACACACAACAACACACAGGCACACGAGGUCCCAGGCACACACAUACUGAAUGUCAGUGGCUUGGGUGCACACACGAGAGAGAGAGAGAGAGAGAGAGAGAGAGAGAGAGAGAGAGAGAGAGAGAGCUGCACAGGAUGAAGCAGCUGCCCUGAGCCCAUCUGGUGCUGUGCACCUGGUCCUUGUCCAGCCGAGGGCCUGGGGGCAGAAGAACACACCAUAGGGAGGCCCUUCAUACGGUGUCUGCCCUAUGUGAGGUCAUAGCUCUUGCGGUCGCACUAGUGUGGAAUUCUCGGGUGUCAAGG
B7: ENSMUSG00000042529.420|Kcnj12|1:11;16:21;25:29;41:51;74:79;236:240 (ssRNA)
RNA: GGGAGUUCUACAGUCCGACGAUCGCUUCGAUAUCCGCAUGCUACACACACACACAACAACACACAGGCACACGAGGUCCCAGGCACACACAUACUGAAUGUCAGUGGCUUGGGUGCACACACGAGAGAGAGAGAGAGAGAGAGAGAGAGAGAGAGAGAGAGAGAGAGAGAGAGCUGCACAGGAUGAAGCAGCUGCCCUGAGCCCAUCUGGUGCUGUGCACCUGGUCCUUGUCCAGCCGAGGGCCUGGGGGCAGAAGAACACACCAUAGGGAGGCCCUUCAUACGGUGUCUGCCCUAUGUGAGGCUCUUGCGGUCGCACUAGUGUGGAAUUCUCGGGUGUCAAGG
B8: ENSMUSG00000042529.427|Kcnj12|1:9;32:37;194:198 (ssRNA)
RNA: GGGAGUUCUACAGUCCGACGAUCGCUUCGAUAUCCGCAUGCUACACACAUACUGAAUGUCAGUGGCUUGGGUGCACACACGAGAGAGAGAGAGAGAGAGAGAGAGAGAGAGAGAGAGAGAGAGAGAGAGAGCUGCACAGGAUGAAGCAGCUGCCCUGAGCCCAUCUGGUGCUGUGCACCUGGUCCUUGUCCAGCCGAGGGCCUGGGGGCAGAAGAACACACCAUAGGGAGGCCCUUCAUACGGUGUCUGCCCUAUGUGAGGUCAUAGAAUGUUAAAUCUAUUUUAAACGGUGAAACUGGAGAACUCUUGCGGUCGCACUAGUGUGGAAUUCUCGGGUGUCAAGG
B9: ENSMUSG00000042529.422|Kcnj12|4:9;13:17;29:39;62:67;224:228 (ssRNA)
RNA: GGGAGUUCUACAGUCCGACGAUCGCUUCGAUAUCCGCAUGCUAACAACACACAGGCACACGAGGUCCCAGGCACACACAUACUGAAUGUCAGUGGCUUGGGUGCACACACGAGAGAGAGAGAGAGAGAGAGAGAGAGAGAGAGAGAGAGAGAGAGAGAGAGCUGCACAGGAUGAAGCAGCUGCCCUGAGCCCAUCUGGUGCUGUGCACCUGGUCCUUGUCCAGCCGAGGGCCUGGGGGCAGAAGAACACACCAUAGGGAGGCCCUUCAUACGGUGUCUGCCCUAUGUGAGGUCAUAGAAUGUUCUCUUGCGGUCGCACUAGUGUGGAAUUCUCGGGUGUCAAGG
B10: ENSMUSG00000042529.424|Kcnj12|1:5;17:27;50:55;212:216 (ssRNA)
RNA: GGGAGUUCUACAGUCCGACGAUCGCUUCGAUAUCCGCAUGCUACACACGAGGUCCCAGGCACACACAUACUGAAUGUCAGUGGCUUGGGUGCACACACGAGAGAGAGAGAGAGAGAGAGAGAGAGAGAGAGAGAGAGAGAGAGAGAGAGCUGCACAGGAUGAAGCAGCUGCCCUGAGCCCAUCUGGUGCUGUGCACCUGGUCCUUGUCCAGCCGAGGGCCUGGGGGCAGAAGAACACACCAUAGGGAGGCCCUUCAUACGGUGUCUGCCCUAUGUGAGGUCAUAGAAUGUUAAAUCUAUUUUACUCUUGCGGUCGCACUAGUGUGGAAUUCUCGGGUGUCAAGG
B11: ENSMUSG00000042529.423|Kcnj12|7:11;23:33;56:61;218:222 (ssRNA)
RNA: GGGAGUUCUACAGUCCGACGAUCGCUUCGAUAUCCGCAUGCUAGUGAGGCACACGAGGUCCCAGGCACACACAUACUGAAUGUCAGUGGCUUGGGUGCACACACGAGAGAGAGAGAGAGAGAGAGAGAGAGAGAGAGAGAGAGAGAGAGAGAGAGCUGCACAGGAUGAAGCAGCUGCCCUGAGCCCAUCUGGUGCUGUGCACCUGGUCCUUGUCCAGCCGAGGGCCUGGGGGCAGAAGAACACACCAUAGGGAGGCCCUUCAUACGGUGUCUGCCCUAUGUGAGGUCAUAGAAUGUUAAAUCUCUCUUGCGGUCGCACUAGUGUGGAAUUCUCGGGUGUCAAGG

In all, about 9,900 sequences were measured (“r (bound/input frequency ratio)”: median about 0.7, highest 2% from about 6.5 on). The list comes from a sample in which the highest values are over-represented; it also holds similar and randomly drawn sequences.

Chain of TDP-43 (Q13148 whole entry): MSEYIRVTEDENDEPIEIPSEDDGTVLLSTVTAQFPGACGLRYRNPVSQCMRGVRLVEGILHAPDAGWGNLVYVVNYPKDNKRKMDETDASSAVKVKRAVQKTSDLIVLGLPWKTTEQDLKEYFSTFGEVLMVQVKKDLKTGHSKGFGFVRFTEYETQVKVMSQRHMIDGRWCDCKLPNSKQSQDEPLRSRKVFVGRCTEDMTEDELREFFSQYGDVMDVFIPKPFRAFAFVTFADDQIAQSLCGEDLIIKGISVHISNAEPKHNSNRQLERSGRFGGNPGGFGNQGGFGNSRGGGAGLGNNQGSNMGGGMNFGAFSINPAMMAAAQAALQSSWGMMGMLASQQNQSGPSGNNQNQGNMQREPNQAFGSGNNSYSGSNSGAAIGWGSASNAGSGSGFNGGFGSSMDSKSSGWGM

For the experiment, the target named is TDP-43 (Homo sapiens, UniProt Q13148 1-414). As to the kind of experiment: RNA Bind-n-Seq with designed 260-mer pool; 25 mM Tris-HCl, 150 mM KCl, 3 mM MgCl2, BSA (printed 500 mg/mL), 20 units/mL SUPERase IN; pH not stated; 500 nM RNA pool, 1 h, 4 C; TDP-43 5, 50, 500 nM; high values mean tight binding. As to conditions: protein: recombinant; tags: SBP (GST cleaved off with PreScission; pGEX-GST-SBP). In short, it runs like this:
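The incubation lasted 1 h at 4 °C and used 500 nM of an in vitro-transcribed 260-nt 3′ UTR oligo pool with recombinant SBP-tagged TDP-43 at 5, 50 or 500 nM immobilized on streptavidin beads. It took place in 25 mM Tris-HCl, 150 mM KCl, 3 mM MgCl2, BSA and SUPERase IN. Bound RNA was washed, eluted with biotin, converted to cDNA, PCR-amplified and sequenced to give R, each oligo's normalized abundance in the bound sample divided by that in input. Two independent protein batches provided the duplicates.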
For B1, the binding signal was 0.797 R (bound/input frequency ratio).
In the case of B2, the binding signal was 0.883 R (bound/input frequency ratio).
For the molecule B3, the binding signal was 6.45 R (bound/input frequency ratio).
The result for B4 reads 6.2 R (bound/input frequency ratio); that for B5, 5.67 R (bound/input frequency ratio); that for B6, 7.21 R (bound/input frequency ratio).
With B7, the binding signal was 4.97 R (bound/input frequency ratio).
The result for B8 reads 5.49 R (bound/input frequency ratio); that for B9, 6.32 R (bound/input frequency ratio); that for B10, 6.55 R (bound/input frequency ratio).
Consider B11, for which the binding signal was 7.58 R (bound/input frequency ratio).

Values taken from paper PMC12864922, “TDP-43 directly inhibits mRNA accumulation in neurites through modulation of mRNA stability”.
